Out of some 69,000 compounds screened, about 8,600 (12%) showed an effect of 50% or more. The sample as a whole holds a higher share of strong results than the screen did.
System: Plasmodium berghei
Test: Screen against P. berghei liver stage (PbLuc), transformed with Luciferase, at 10uM
Assay type: functional, HepG2
Details: tested at 10 uM

| Structure (SMILES) | INHIBITION [%] |
| --- | --- |
| Cc1csc(N2CCN(CC(=O)Nc3cc(C)nn3C)CC2C)n1 (configuration not stated) | 12.96 |
| c1ccc(CCc2n[nH]c(C3CCOC3)n2)cc1 (configuration not stated) | 21.5 |
| COCC1CCN(CCCc2cn[nH]c2)CC1 | 30.8 |
| Cc1ccc(-c2noc(C3CCN3C(=O)c3ccn(C)n3)n2)s1 (configuration not stated) | 23.95 |
| Cc1cc(NCc2cccnc2)n2nc(C)cc2n1 | -10.4 |
| COCCC(=O)NCCc1nc(N(C)C)ncc1-c1ccncc1 | 2.5 |
| CN1CCN(CC(NCc2ccc(F)c(F)c2)c2ccccc2)CC1 (configuration not stated) | 8.31 |
| COc1ccc(CNCC2CNc3cc(C)nn3C2)cn1 (configuration not stated) | -6.185 |
| C[C@@H](NC(=O)c1cnccn1)c1c(-c2ccc(Cl)cc2)noc1C(=O)O | 26 |
| Cc1cc(C2CCCN2Cc2nc3ccccc3o2)on1 (configuration not stated) | -12.2 |
| Cc1cc(CN2CC[C@H]3C[C@H](C(=O)N4CCC(C)CC4)O[C@H]3C2)no1 | 34.7 |
| CN(C)c1cc(C2CCCN2C(=O)c2noc3c2CCCC3)ccn1 (configuration not stated) | -13.2 |
| CN(C)CCNC(=O)Cn1cnc2cc(NC(=O)C3CC3)ccc21 | 4.48 |
| Cc1cc2ccccc2n1CCC(=O)N1CCC2(CC1)CNC(=O)C2 | 29.4 |
| O=C(N1CCCC1)N1CCO[C@H]2[C@@H](Oc3ccccn3)CC[C@@H]21 | 35.3 |
| O=C(NC1CCCc2c1[nH]c1ccc(F)cc21)c1n[nH]c2c1CCC2 (configuration not stated) | 61.2 |
| O=C(c1n[nH]c2c1CN(C1CCOC1)CC2)N1CCOCC1 (configuration not stated) | 9.97 |
| CCC(Cn1ccnc1)n1cnc2scc(C)c2c1=O (configuration not stated) | 14.9 |
| O=S(=O)(Cc1ccccc1)NCc1nnc2n1CCC2 | -12.4 |
| C[C@H](c1ccc(F)cc1)n1c(C2CCN(C)CC2)n[nH]c1=O | 76.8 |
| Cc1cc(C)nc(Nc2cccc(C3CCCN(S(C)(=O)=O)C3)n2)n1 (configuration not stated) | 44.8 |
| O=C1CCC(c2ccc(Cl)cc2)=NN1CN1CCSCC1 | 6.34 |
| Cc1n[nH]c(C2CN(C(=O)COCC(F)(F)F)CCO2)n1 (configuration not stated) | 32.2 |

| Structure (SMILES) | INHIBITION [%] |
| --- | --- |
| COCC(=O)NCCC(=O)N1CCN(S(=O)(=O)c2ccc(Br)cc2)CC1 | 68.4 |
| O=C(Cc1cccc(F)c1)NCCNc1ncccn1 | 37.4 |
| c1nc(N2CCOCC2)sc1-c1cncn1CCCN1CCCCC1 | 8.32 |
| O=C(c1ccco1)N1CCC2(CCCN(c3ncc(F)cn3)C2)C1 (configuration not stated) | 43 |
| CCc1noc(C(C)N(C)CC(=O)Nc2c(C)cccc2C)n1 (configuration not stated) | -8.69 |
| CN(CCc1cccs1)C(=O)Nc1cccc(S(C)(=O)=O)c1 | -93.6 |
| CCCc1nc2c(c(C)c(C)n2CCN(C)C)c(N)c1CC | 43.8 |
| c1ccc(CCN2CCCC2c2cccc(Nc3nccs3)n2)cc1 (configuration not stated) | 69.2 |
| COc1cc2c(cc1OC)CN(C(=O)NCC1CCCO1)CC2 (configuration not stated) | 18.9 |
| CCOC(=O)CSc1nnc([C@@H](N)C(C)C)o1 | 2.49 |
| c1coc(CN2CCOC3(COCCN(Cc4ccncc4)C3)C2)c1 (configuration not stated) | 31.7 |
| CCN1CC2(CC1=O)CN(C(=O)COC)CCN(S(C)(=O)=O)C2 (configuration not stated) | 63 |
| Cc1ccoc1C(=O)N1CCCN(Cc2cnn(C)c2)CC1 | 15.6 |
| Cc1cc(F)cc(S(=O)(=O)NC(=O)CCc2cncc(F)c2)c1 | 38.9 |
| CCc1nc(C2CCCN(C(=O)c3cccnc3O)C2)no1 (configuration not stated) | 9.14 |
| Cn1cncc1CN1CCCC1c1cncc(Oc2ccc(F)cc2)n1 (configuration not stated) | 67.7 |
| CC(C)Nc1ncnc2c1CCN(C(=O)CCc1ccccc1)CC2 | 61.4 |
| Cc1cnn(C2CN(CC(=O)NCCCc3ccccc3)C2)c1 | 56.6 |
| COCCCN(Cc1ccccn1)S(=O)(=O)N(C)C | 32.8 |
| Cc1cnn(CCNCC(O)COc2ccc(Cl)cc2)c1 (configuration not stated) | 45.8 |
| COc1ccccc1C(C)N1CCN(S(=O)(=O)N(C)C)CC1 (configuration not stated) | 14.7 |
| Cc1cccc(-n2cc(CNc3ncnc4c3CCNCC4)cn2)c1 | 16 |
| CCCNC(=O)c1nc2c(o1)CN(C(C)=O)C2 | -0.388 |

| Structure (SMILES) | INHIBITION [%] |
| --- | --- |
| Cn1cccc1C(=O)NC1(C(=O)NCC2CC2)CCCC1 | 8.38 |
| c1cc(CN2CC[C@H]3C[C@H](c4nc(C5CC5)cs4)O[C@@H]3C2)ccn1 | 67.5 |
| Cc1cc(C(=O)NCC(Cc2cccc(F)c2)N2CCCCC2=O)no1 (configuration not stated) | 34.9 |
| O=C(Nc1cccc(C(F)(F)F)c1)N1CCN(CCn2ccnc2)CC1 | 60.2 |
| CN(Cc1cnn(C)c1)C(=O)Cc1ccc2c(c1)OCCO2 | -18.5 |
| CCOc1ccnc(N2CCN(C(=O)c3cn[nH]c3C)CC2)n1 | -11.4 |
| Cc1c(C2CCOC(C)(C)C2)nc(N)c(C#N)c1-c1ccc(O)cc1 (configuration not stated) | 30.1 |
| Cc1cc2nc(O)c(O)nc2cc1S(=O)(=O)NC1CC1 | 60.7 |
| FC(F)(F)C1CN(Cc2cnc3c(-c4ccccc4)cnn3c2)CCO1 (configuration not stated) | 25.9 |
| Cc1ncccc1O[C@H]1CCN(C(=O)c2cccs2)CC[C@@H]1O | 23.3 |
| Cc1ccc(C(=O)N2CCC3(CC2)CN(CCN(C)C)C(=O)O3)c(F)c1 | 42.1 |
| NC(=O)c1ccc2c(c1)nc1n2CCN(Cc2ccccc2)C1 | 16.6 |
| CCc1ccccc1OCCN1C[C@@H](NS(C)(=O)=O)[C@H](C(C)C)C1 | 57.3 |
| CC(OCC1CC1)C(=O)Nc1ncccc1I (configuration not stated) | 50.4 |
| O=C(NCCCn1ccnc1)C1CCC(=O)N1Cc1cccs1 (configuration not stated) | 13.9 |
| O=C([C@H]1CN(Cc2ccc(F)cc2)C[C@H]2OCC[C@@H]12)N1CCCO1 | 24.9 |
| O=C1NC2(CCN(CCO)CC2)CC1c1ccccc1 (configuration not stated) | 21.6 |
| CN1CCC(N2CC[C@@H]3[C@@H](CCC(=O)N3CCC3=CCCCC3)C2)CC1 | 33.9 |
| CC(C)(C)c1nc(CN2CCCC(Cn3cncn3)C2)cs1 (configuration not stated) | 61.7 |
| O=C(CCN1CCc2c(ncn2C2CC2)C1)NC1CCCC1 | -45.6 |
| Cc1cc(C(=O)NCCC(=O)N2CCCc3ccccc32)no1 | 1.51 |
| O=C(c1ccncc1)N1CCCn2nnc(Cn3cccn3)c2C1 | 33 |
| Cc1ccc(N[C@@H]2CN(Cc3cc(C)on3)C[C@@H]3CCCO[C@@H]32)nn1 | -24.1 |

| Structure (SMILES) | INHIBITION [%] |
| --- | --- |
| O=c1[nH]ncc(NCCOc2ccc3c(c2)OCO3)c1Cl | 20.3 |
| Cn1ncc(N2CCOC(CCNC(=O)N3CCCCC3)C2)cc1=O (configuration not stated) | 47.4 |
| CC(C)Oc1ccccc1OCCN1C(=O)CCNC1=O | 50.5 |
| Cc1ccoc1C(=O)N1CC[C@H]2C[C@H](c3nnc(C4CC4)o3)O[C@@H]2C1 | 54.8 |
| CCN1CC(C(=O)NCCn2cccc2)CCC1=O (configuration not stated) | 44.8 |
| COc1ccc(C(=O)NCCN(C)C)c(I)c1 | -0.217 |
| COc1cc2c(cc1CCC(=O)O)CCC2 | -5.7 |
| Cc1ocnc1C(=O)N(C)[C@@H]1CCC[C@@H](N2CCCC2)[C@@H]1O | 39.3 |
| CC(C)S(=O)(=O)NC(=O)CC(c1ccccc1)C(F)(F)F (configuration not stated) | 31.3 |
| COc1ccccc1CNC(C)c1ccc2[nH]c(=O)[nH]c2c1 (configuration not stated) | 7.12 |
| CCCc1nc(C(=O)N2CCn3nc(C(=O)OC)cc3C2)cs1 | 9.16 |
| Cc1ccc(-c2nn(-c3cccc(F)c3)cc2CN(CCO)CCO)o1 | 27.4 |
| CCN(C(=O)CN1CCCC1c1cc(C)no1)c1ccccc1C (configuration not stated) | 62.4 |
| CCc1nc(C2CCCN2Cc2nc(Cc3ccccc3)no2)no1 (configuration not stated) | 31.3 |
| Cc1ccc(C2COCCN2C(=O)c2ccc(F)c(F)c2)o1 (configuration not stated) | 44.9 |
| c1ccc(CN2CCOCC3(CCN(C4CCOCC4)C3)C2)cc1 (configuration not stated) | 50 |
| CC(Cn1cccn1)NC(=O)CCc1nc(C(C)(C)C)no1 (configuration not stated) | 10.6 |
| COc1ccccc1CN(CC1CCCO1)C(=O)c1csnn1 (configuration not stated) | 18.4 |
| CCOCCn1c(=O)[nH]c2cc(C(=O)N(C)Cc3cnn(C)c3)ccc21 | 24.065 |
| Cn1cccc1C(=O)N1C[C@@H]2CC[C@H]1CN(Cc1cscn1)C2 | -9.39 |
| CC(O)c1cn(Cc2ccc(Cl)cc2Cl)nn1 (configuration not stated) | 7.92 |
| CCn1nc(C)c(CCNC(=O)c2cccc(NCC(=O)O)c2)c1C | 22.3 |
| Cc1cc(C(F)(F)F)n2nc(C3CCCN(S(C)(=O)=O)C3)cc2n1 (configuration not stated) | 26.475 |

| Structure (SMILES) | INHIBITION [%] |
| --- | --- |
| CN1CCCCC[C@@H]2[C@@H]1[C@H](c1ccccc1)CN2C(=O)c1cccnc1 | 47.2 |
| CC(C)c1nnc2ccc(N3CCCC(C(=O)Nc4nccs4)C3)nn12 (configuration not stated) | 29 |
| O=c1[nH]c2csnc2c(=O)n1Cc1ccc(Br)cc1 | 29.1 |
| CS(=O)(=O)NCC1CCCCN1Cc1ccccc1C#N (configuration not stated) | -27.6 |
| CCOC(=O)[C@H]1[C@@H](O)C(=O)N(C)C12CCN(C(=O)OCC)CC2 | 20 |
| Cc1cc(CN(C)C2CCCN(Cc3noc(C)n3)C2)no1 (configuration not stated) | -14.7 |
| CCc1c(C)nc2n(c1=O)CC(C(=O)Nc1sccc1C(=O)OC)CS2 (configuration not stated) | -7.25 |
| Cc1cc(NC(=O)CN2CCc3cncnc3C2)no1 | 16.8 |
| Cn1cnnc1C1CCCN(C(=O)NCc2cc[nH]n2)C1 (configuration not stated) | 50.4 |
| CCC(Nc1ccc(Oc2ccccc2OC)cc1)C(N)=O (configuration not stated) | -34.1 |
| CCOC(=O)N1CCN(C(=O)c2sc(-c3ccc(F)cc3)nc2C)CC1 | 18.8 |
| CCCc1cc(NCCCC2CCOC2)n2nccc2n1 (configuration not stated) | -7.65 |
| O=C1CNc2ncnc(Nc3cnn(Cc4ccc(F)cc4)c3)c2N1 | 65.8 |
| Cn1c2ccc(F)cc2c2ncn(CCCN(CCO)CCO)c(=O)c21 | 24.7 |
| CCS(=O)(=O)NCC(=O)NC1(C)CCc2ccccc2C1 (configuration not stated) | -9.39 |
| CC(C)[C@@H]1CN(CCOc2ccc(Cl)cc2)C[C@H]1NS(C)(=O)=O | 14.6 |
| O=C(C1=CC2(CCN(CCO)CC2)c2ccccc21)N1CCCC1 | 13.6 |
| COc1cccc(-c2n[nH]c3c2CN(C(=O)c2ccncc2)CC3)c1 | -4.91 |
| CNc1cccc(C2CCCN(C(=O)c3cccnc3)C2)n1 (configuration not stated) | 35.2 |
| CC(C)C1=NOC2(CCN(C(=O)C3CCCC3)CC2)C1 | 20.9 |

— ChEMBL document CHEMBL4513216, “Probing the Open Global Health Chemical Diversity Library for Multistage-Active Starting Points for Next-Generation Antimalarials” (ACS Infect Dis, 2020)
